Reference: PMC4336329 (PLoS ONE, 2015)
Among all 310,000 compounds or so, about 14,000 (4.5%) showed an effect of 50% or more. The effect is printed as a negative number. The sample holds strong results, similar compounds and a random draw of the others, so the mix is not that of the screen.

Target: human ether-à-go-go-related gene (hERG) potassium channel (human, UniProt Q12809)
Test: primary screen, population patch clamp on CHO cells stably expressing hERG; higher = less effect of the substance
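Further: peak tail current of the secondary pulse compared with the same well before compound.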

human ether-à-go-go-related gene (hERG) potassium channel, sequence (Q12809 whole entry, looked up): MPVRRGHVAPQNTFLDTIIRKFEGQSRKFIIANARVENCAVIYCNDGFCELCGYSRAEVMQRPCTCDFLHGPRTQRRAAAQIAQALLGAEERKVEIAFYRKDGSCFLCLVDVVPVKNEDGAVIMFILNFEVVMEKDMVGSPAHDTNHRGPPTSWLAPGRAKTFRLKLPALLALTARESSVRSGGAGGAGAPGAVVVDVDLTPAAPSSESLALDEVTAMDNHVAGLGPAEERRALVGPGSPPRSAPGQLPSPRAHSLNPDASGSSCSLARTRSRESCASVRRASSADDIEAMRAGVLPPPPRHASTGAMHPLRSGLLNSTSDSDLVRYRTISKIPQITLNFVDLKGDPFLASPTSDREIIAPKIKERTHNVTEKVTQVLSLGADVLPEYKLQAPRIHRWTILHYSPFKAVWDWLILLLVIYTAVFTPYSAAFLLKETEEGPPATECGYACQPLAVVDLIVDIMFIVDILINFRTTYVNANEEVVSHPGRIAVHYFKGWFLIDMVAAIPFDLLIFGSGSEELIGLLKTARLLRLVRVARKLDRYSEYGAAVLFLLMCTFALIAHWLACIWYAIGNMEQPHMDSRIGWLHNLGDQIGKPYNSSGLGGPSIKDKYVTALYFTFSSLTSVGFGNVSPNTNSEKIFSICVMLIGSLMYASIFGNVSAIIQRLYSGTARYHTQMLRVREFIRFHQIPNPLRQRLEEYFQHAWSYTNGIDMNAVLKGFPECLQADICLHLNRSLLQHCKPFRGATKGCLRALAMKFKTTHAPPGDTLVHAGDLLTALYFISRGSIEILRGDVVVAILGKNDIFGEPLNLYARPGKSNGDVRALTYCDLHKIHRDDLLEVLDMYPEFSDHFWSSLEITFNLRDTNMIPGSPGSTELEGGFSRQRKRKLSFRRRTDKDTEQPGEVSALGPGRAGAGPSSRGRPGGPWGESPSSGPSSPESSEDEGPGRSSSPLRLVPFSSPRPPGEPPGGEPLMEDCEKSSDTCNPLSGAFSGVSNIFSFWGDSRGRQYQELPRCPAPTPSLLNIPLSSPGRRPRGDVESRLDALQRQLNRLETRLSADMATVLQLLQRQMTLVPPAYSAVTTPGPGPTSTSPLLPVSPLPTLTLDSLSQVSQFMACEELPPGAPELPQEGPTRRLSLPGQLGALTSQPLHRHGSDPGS

| SMILES | hERG current change (%, negative = inhibition) at 10uM [%] |
| --- | --- |
| CCN1C(c2ccc(F)cc2)=CS/C1=C(\C#N)c1nnc2n1-c1ccccc1SC2 | -58.9 |
| COc1ccccc1C1CCN(Cc2cccc([N+](=O)[O-])c2)CC1 | -49.1 |
| CNc1ccc(NC(C)=O)cc1[N+](=O)[O-] | 1.68 |
| NC(=O)C1CCN(c2nc(-c3ccccc3)nc3ccccc23)CC1 | -56 |
| O=C(NCCCN1CCCC1=O)C(=O)NCC1OCCCN1S(=O)(=O)c1cc(F)ccc1F (centres unmarked) | 23.8 |
| COc1ccc(NS(=O)(=O)c2cc3c4c(c2)C(C)C(=O)N4CCC3)cc1 (centres unmarked) | 10.3 |
| COc1cc2c(cc1OC)C(C)N(CCc1ccc(Cl)cc1)CC2.O=C(O)/C=C\C(=O)O (centres unmarked) | -70.2 |
| Cc1ccc(C(=O)Nc2ccc(NC(=O)c3ccco3)c(C)c2)cc1 | 14.7 |
| COc1ccc(C2=NN(CN3C(=O)C(=O)c4ccccc43)C(c3ccc(OC)cc3)C2)cc1 (centres unmarked) | 9.84 |
| O=c1c2ccccc2nc(Cc2cccc([N+](=O)[O-])c2)n1-c1ccc(O)cc1 | -35.5 |
| Cc1cc(C)nc(SCc2nnc(SCC#N)n2-c2cccc(Cl)c2)n1 | -17.6 |
| Cc1ccccc1-c1ncc(CN2CCN(C3CCCC3)C(CCO)C2)cn1 (centres unmarked) | -25.8 |
| O=C(CCCC(=O)N(CC(=O)NC1CCCC1)c1ccc(F)c(Cl)c1)Nc1ccccn1 | -9.24 |
| CCCC(c1nnnn1Cc1ccc(OC)cc1)N1CCN(c2ccccc2OC)CC1 (centres unmarked) | -8.59 |
| O=C(CN(Cc1ccco1)C(=O)c1ccc(Cl)cc1)Nc1c(Cl)cc(Cl)cc1Cl | 7.76 |
| O.O=C(NCc1nc2ccccc2[nH]1)c1ccc(Cl)c(S(=O)(=O)N2CCCC2)c1 | -14.3 |
| Cc1ccc(S(=O)(=O)Nc2ccc3c(c2)nc(CCN2CCCC2)n3C)cc1 | -42.5 |
| COc1ccc2[nH]c3c(NCCCOC(C)C)ncnc3c2c1 | 9.68 |
| CC(C)Cc1nc(SCC(=O)NCC2CCCO2)c2c(=O)n(C)c(=O)n(C)c2n1 (centres unmarked) | -0.141 |
| Cc1cc(C(=O)COC(=O)c2ccncc2)c(C)n1Cc1ccco1 | 13.7 |
| COc1ccc(Cl)cc1NC(=O)C1CCCN(S(C)(=O)=O)C1 (centres unmarked) | 5.29 |
| O=C(CN1CCOCC1)Nc1ccc(OCc2ccccc2)cc1 | -21.3 |
| CC1CCCCC1N(C)C1CCN(C(=O)CNC(=O)/C=C/c2cccc(Cl)c2)CC1 (centres unmarked) | -73.6 |
| CCC(=O)Nc1ncc2c(n1)CC(c1ccco1)CC2=O (centres unmarked) | 7.92 |

| SMILES | hERG current change (%, negative = inhibition) at 10uM [%] |
| --- | --- |
| O=C(Cn1c(=O)oc2ccccc21)c1ccccc1 | -5.11 |
| CC1=NN(Cc2cc(C(C)(C)C)c(O)c(C(C)(C)C)c2)C(=O)C1 | 17.2 |
| O=C(C1=C[C@@H](c2coc3ccccc3c2=O)C[C@@H](OCc2ccc(CO)cc2)O1)N1CCN(Cc2ccc3c(c2)OCO3)CC1 | -66.1 |
| O=C(C1CCCN(S(=O)(=O)c2cc(Cl)ccc2Cl)C1)N1CCOCC1 (centres unmarked) | -33.2 |
| CN1CCC(=NNC(=O)COc2ccc(Cl)cc2)CC1 | 17.4 |
| CN(C)C(=O)Cn1c(SCC(=O)NC2CCCCC2)nc2ccccc21 | 7.7 |
| CCN(C(=O)CSc1nc2ccccc2c(=O)n1CCOC)C1CCS(=O)(=O)C1 (centres unmarked) | -61.2 |
| Cn1cccc1-c1nc2ccc(NC(=O)c3cccs3)cc2[nH]1 | -53.3 |
| CCOC(=O)C1CCCN(CC(O)COc2ccc(OC)cc2C(C)(C)C)C1 (centres unmarked) | -61.4 |
| COc1ccc(NC(C)=O)c(C)c1 | 18.2 |
| Cc1cc(C)n(CCCNC(=O)Cn2nnnc2CN2C[C@@H](C)O[C@@H](C)C2)n1 | 6.72 |
| CN(CCc1ccccn1)C(=O)Nc1ccc(F)cc1 | 12.7 |
| Cc1ccc(Cl)cc1NC(=S)N(CCCN1CCOCC1)Cc1ccco1 | -28.5 |
| COc1ccc(C(CNC(=O)COc2ccccc2C)N2CCCC2)cc1 (centres unmarked) | -40.8 |
| CCc1ccccc1NC(=O)CSc1nc(-c2ccccc2)nn1C(=O)c1cccc([N+](=O)[O-])c1 | -0.129 |
| Cc1nn(Cc2ccc(Cl)c(Cl)c2)c(C)c1NC(=O)c1cc(-c2ccc3c(c2)OCO3)on1 | 6.42 |
| C/C(=N\NC(=O)COc1ccccc1-c1ccccc1)c1cccnc1 | -53.9 |
| CCOC(=O)c1c(-c2ccc(C)cc2)csc1NC1=NS(=O)(=O)c2ccccc21 | -1.41 |
| COc1ccc2nc(N(Cc3ccccc3)C(=O)CCNC(C)=O)sc2c1 | -8.54 |
| Cc1ccnc(NC(=O)c2ccc(Cl)c(NC(=O)C(C)Oc3ccccc3)c2)c1 (centres unmarked) | 1.41 |
| CCOC(=O)N1CCN(C(=O)c2ccc(OC)c(OC)c2)CC1 | 18.5 |
| CCCCOc1ccc(C(=O)N/C(=C/C=C/c2ccccc2)C(=O)NC)cc1 | -75.2 |
| Cc1oc(-c2ccc(-c3ccccc3)cc2)nc1CN1CCN(CC(=O)N(C)C)CC1 | -53 |
| N#Cc1ccsc1NC(=O)c1ccc(Cl)c([N+](=O)[O-])c1 | 21 |

| SMILES | hERG current change (%, negative = inhibition) at 10uM [%] |
| --- | --- |
| Cc1cc(NC(=O)CSc2nnc(COc3ccccc3)n2Cc2ccco2)no1 | 2.24 |
| COc1cc(CCC(=O)N2CCN(c3cccc(C)c3C)CC2)cc(OC)c1OC | -2.88 |
| O=C(NC1C2CC3CC(C2)CC1C3)c1ccc(N2CCNCC2)c([N+](=O)[O-])c1 (centres unmarked) | -18 |
| O=C(CSc1ncccc1-c1nc2ccccc2[nH]1)Nc1ccc2c(c1)OCCO2 | -30.8 |
| CC(=O)N1N=C(c2cccc([N+](=O)[O-])c2)OC1c1ccc(Cl)cc1Cl (centres unmarked) | 8.14 |
| CCn1nc(C)c(/C=N/NC(=O)c2nc3nc(C)cc(C)n3n2)c1C | 14.1 |
| O=C(CSCc1ccc([N+](=O)[O-])cc1)N/N=C/c1ccncc1 | -49.1 |
| CC1CCCCC1NC(=O)c1ccc2c(c1)OCCO2 (centres unmarked) | 3.51 |
| C=CCc1cc(C)ccc1OCCOCCN1CCN(C)CC1.O=C(O)C(=O)O | -10.7 |
| CCCCNC(=O)Cn1cnc2ccc(S(=O)(=O)N3CCC(C)CC3)cc2c1=O | 2.68 |
| Cc1cccc2sc(N(CCCN(C)C)C(=O)c3ccc(C(=O)c4ccccc4)cc3)nc12 | -53.2 |
| Cc1ccc(NC(=O)C2CC(=O)Nc3nncn32)cc1 (centres unmarked) | 14.4 |
| CCCCN(CCCC)/C(N)=N/c1nc(C)cc(C)n1 | -80.2 |
| CCCCC(OC(=O)c1ccco1)C(=O)NCc1ccc(C)cc1 (centres unmarked) | -0.428 |
| Cc1nc(Nc2ccc(S(N)(=O)=O)cc2)sc1-c1ccccc1 | 12.9 |
| Cn1c(SCC(=O)N/N=C/C=C/c2ccco2)nc2ccccc21 | -42.9 |
| CCOc1ccc(S(=O)(=O)Nc2cccc(C(=O)N(C)Cc3cccc(OC)c3OC)c2)cc1 | -11.6 |
| Cc1ccc(NC(=O)c2cccs2)cc1NC(=O)c1cccc(F)c1 | 5.36 |
| CN(CC(=O)Nc1ccccc1Cl)C(=O)COC(=O)C1CCN(c2ccc(C(F)(F)F)cn2)CC1 | -29.8 |
| OCCC1CN(Cc2cc(F)ccc2-n2cccn2)CCN1Cc1ccc(F)cc1 (centres unmarked) | -62.5 |
| COc1ccc(N2CCN(C(=O)CSc3ncccc3-c3nc4ccccc4[nH]3)CC2)cc1 | -53.4 |
| CN(Cc1ccccc1)S(=O)(=O)c1ccc(OCC(=O)NCc2cccnc2)cc1 | 0.509 |
| O=C(CC1SC(=Nc2ccccc2F)N(CCN2CCOCC2)C1=O)Nc1ccc(F)cc1F (centres unmarked) | -13.1 |
| N#Cc1ccc(C(=O)NC2CCCc3ccccc32)cc1 (centres unmarked) | -52.8 |

| SMILES | hERG current change (%, negative = inhibition) at 10uM [%] |
| --- | --- |
| C=C1c2ccc(C)cc2NC(=O)N1c1ccccc1 | -1.2 |
| COC(=O)C1=C(C)Nc2ncnn2C1c1ccco1 (centres unmarked) | 6.44 |
| N#CC[n+]1cc(-c2ccc(Cl)cc2)n2c1CCC2.[Cl-] | 5.21 |
| CCOC(=O)C1=C(CN2CCN(C(=O)c3ccco3)CC2)NC(=O)NC1c1ccc(OC(C)C)cc1 (centres unmarked) | -69.3 |
| Cc1ccc(-c2ccc(=O)n(Cc3c(F)cccc3Cl)n2)cc1 | 9.18 |
| COc1ccc(C2=NS(=O)(=O)N(C)C(C(=O)N(C)Cc3ccccc3)=C2)cc1OC | -6.75 |
| O=C(O)C(=O)O.c1ccc(-c2ccc(OCCCNC3CCCC3)cc2)cc1 | -86.1 |
| CC(C)Oc1cccc(-c2nnc(SCC(=O)Nc3ccc4c(c3)OCCO4)n2N)c1 | -8.81 |
| CCOC(=O)C1C(c2cccc(F)c2)NC(=S)NC1(O)C(F)(F)F (centres unmarked) | -14.4 |
| Cc1nc(N2CCNCC2)c2c3c(sc2n1)CCCC3 | -2.23 |
| CCN(CC)C(=O)C1CCN(Cc2ccc(OCc3ccccc3)cc2)CC1.O=C(O)C(=O)O | -48.7 |
| O=[N+]([O-])c1ccc(CNc2cccc(F)c2)s1 | -32.3 |
| CN1CCN(c2ccccc2NC(=O)c2ccc(-c3ccc(Cl)cc3Cl)o2)CC1 | -3.82 |
| Cl.O=C(c1ccco1)N1CCN(C(c2ccccc2Cl)c2nnnn2CC2CCCO2)CC1 (centres unmarked) | -12.3 |
| CC(C)(C)N/C=C(\C#N)S(=O)(=O)c1ccc(Br)cc1 | -10.5 |
| COc1ccc(C(=O)OCC(=O)Nc2sccc2C(N)=O)cc1OC | -0.284 |
| COc1ccc(C)cc1NC(=O)COC(=O)C1CC1 | 6.16 |
| CN1CCN(c2ccc([N+](=O)[O-])c(NCC3CCCO3)c2)CC1.Cl (centres unmarked) | -41.4 |
| O=C1c2cccc3cccc(c23)C(=O)N1OS(=O)(=O)c1ccc(Br)cc1 | 24.2 |
| Cc1ccc(Cn2c(=O)c3c(nc4n3CCN4Cc3ccco3)n(C)c2=O)cc1 | -17.9 |
| O=C(Nc1ccnn1C1CCN(Cc2ccc(CO)o2)CC1)c1ccccc1Cl | -0.636 |
| CCN(CC)C(=O)c1cccc(-c2ccc(OC)cc2)c1 | -17 |
| O=C(/C=C/c1cn(CC(O)CN2CCCCC2)c2ccccc12)c1cccs1 (centres unmarked) | -54.4 |
